The values below come from ChEMBL document CHEMBL4513216, “Probing the Open Global Health Chemical Diversity Library for Multistage-Active Starting Points for Next-Generation Antimalarials” (ACS Infect Dis, 2020).

Structures are written as SMILES. The campaign covered roughly 69,000 compounds. About 8,600 (12%) showed an effect of 50% or more. Many of the other results were omitted from the sample, so strong results are more common in it than they were.

In this assay the test system is Plasmodium berghei. Kind of assay: Screen against P. berghei liver stage (PbLuc), transformed with Luciferase, at 10uM. The class given is functional, HepG2. The following applies: tested at 10 uM.
Take `NC(=O)N1CCCCCC1C1CCN(c2nccc(C(F)(F)F)n2)CC1` (stereo not drawn): the INHIBITION is reported as 61.8%. In the case of `CC(C)c1noc(C(C)N2CCN(Cc3nc4ccccc4[nH]3)CC2)n1` (stereo not drawn) it was 53.3%. In the case of `O=S(=O)(c1cccnc1)N1C[C@H]2CC[C@@H](C1)N(Cc1ccccc1)C2` it was 18.6%; in that of `CCCN1CCc2nc(SCc3ccccc3)[nH]c(=O)c2C1`, 17.7%. In the case of `CCc1ncc(C(=O)N2CCCCC2Cn2cccn2)s1` (stereo not drawn) it was 33.6%. In the case of `COc1ccc(-c2nccc(C3CCCN3C)n2)cc1` (stereo not drawn), the INHIBITION is listed as 16.5%. In the case of `COc1ccc(OCCc2sc(C3(O)CCCNCC3)nc2C)cc1` (stereo not drawn) it was 52.3%. In the case of `CC(C)CCNC(=O)c1ccc2c(=O)n(-c3ccccc3)cnc2c1` it was 1.8%; in that of `CC(=O)NC1CCCN(Cc2ccc(OCc3ccccn3)cc2)C1` (stereo not drawn), 41.8%. Then `CC(C)c1ccc(O)c(C(=O)NC2CCN(c3ncccn3)CC2)c1`, with 0.643%. For `CC1CN(Cc2ccc(-n3cccn3)cc2)CCO1` (stereo not drawn), the INHIBITION is on record as -15.5%.

As to `CC(CNC(=O)N1CCN(CC(F)F)CC1)Cc1cccs1` (stereo not drawn), the INHIBITION was found to be -13.2%.

With `COc1c(CNCc2ccc(C(=O)N(C)C(C)C)cc2)c(C)nn1C`, the INHIBITION is reported as 88.5%. Then `COCC(=O)N1CCC2(COCc3cnc(-c4ccccc4)nc32)C1` (stereo not drawn), with -22.4%; and `N#Cc1ccc(CNc2cnn(CCN3CCOCC3)c2)cc1`, with 24%.

As for `CC1(NC(=O)CNC(=O)C(C)(C)C)CCc2ccccc2C1` (stereo not drawn), the INHIBITION is listed as -2.43%.

`CN1CCC/C1=N\S(=O)(=O)c1ccc(NC(=O)c2ccc(F)cc2)cc1`: the INHIBITION is on record as 41.4%. In the case of `c1coc(CN2CCC3(CCOCC3COCC3CC3)CC2)c1` (stereo not drawn) it was 18.6%. In the case of `Cc1nc(C)c(CC(=O)N2C[C@@H]3CC[C@H]2CN(c2cnccn2)C3)s1` it was -102%; in that of `COCCOc1ncccc1NCc1nc2ccccc2n1C`, -16%. In the case of `Cc1ccc(C(=O)NCC2CCN(Cc3ccccc3C#N)C2)cn1` (stereo not drawn) it was 58.6%; in that of `CCc1n[nH]c(C2CN(C(=O)CCn3ccccc3=O)CCO2)n1` (stereo not drawn), -22.9%. Turning to `COC(C(=O)N1CCCN(Cc2cscn2)CC1)c1ccccc1` (stereo not drawn), the INHIBITION is recorded as 54.3%.

As for `CNC(=O)c1cc2c(nc1N(C)C)CCN(c1ncc(F)cn1)CC2`, the INHIBITION is 50.3%. As to `CC(C)c1nc(C2CCCN2C(=O)c2ccc3nncn3c2)no1` (stereo not drawn), the INHIBITION is recorded as 5.11%. `Cc1ncccc1C(=O)NC1(c2cccc(F)c2)CCOCC1`: the INHIBITION came out at 76.2%. Consider `O=C(CCn1ccc2ccccc21)N1CCC(Nc2cccnn2)CC1`, for which the INHIBITION is on record as -35.2%. In the case of `Cc1cccc(CN2CCc3onc(CN(C)C)c3C2)n1` it was -14.2%. In the case of `CCOC(=O)N1CCC(NC(C)c2ccccc2-n2cccn2)CC1` (stereo not drawn) it was 17.5%. Consider `Cc1ccn(-c2ccc(NCc3cccnc3N3CCCCC3)nn2)n1`, for which the INHIBITION is recorded as 34.4%. `CNC(=O)[C@@H]1C[C@@H]2CCN(Cc3ccoc3)C[C@H]2O1`: the INHIBITION was determined as 30.3%.

`CC(C)Nc1nc(-c2ccccc2)nc2c1CCN(C(=O)C1CC1)CC2`: the INHIBITION turned out to be 73.8%.

Consider `O=C(c1ccc(N2CCCC2)nc1)N1CCCC(c2nccs2)C1` (stereo not drawn), for which the INHIBITION is 17.2%.

Consider `CC/C=C(\C)CN1CCC(CNC(=O)c2ccc(=O)[nH]c2)CC1`, for which the INHIBITION amounted to -24.7%. `O=C([C@H]1CC[C@@H]2[C@@H](CCN2Cc2ccc(F)cc2)O1)N1CCCO1`: the INHIBITION amounted to -11.6%.

`CCCc1nc(C)c(C(=O)NCCN2CCCCC2)s1`: the INHIBITION was -21.9%.

Consider `CC(CNC(=O)c1cnc[nH]1)Oc1ccc(Cl)cc1` (stereo not drawn), for which the INHIBITION is on record as 20.9%. Regarding `CCOc1ccc(-c2c(-c3ccccc3)ncn2C2CCNC2)cn1` (stereo not drawn), the INHIBITION is 24.8%. Then `CC(C)NC(=O)N1CCC2(CC(=O)N(c3cccc(C#N)c3)C2)C1` (stereo not drawn), with 66.5%. With `CCS(=O)(=O)CC(=O)N1CCCC1c1noc(C2CC2)n1` (stereo not drawn), the INHIBITION worked out at 13.9%. Then `CC(C)c1ncc2c(n1)CN(Cc1noc(-c3ccccc3)n1)CC2`, with 45.7%; and `CCN(Cc1c(C)nn(CC)c1C)S(=O)(=O)c1cnn(C)c1C`, with 38.3%; and `Cc1cc(C(=O)N[C@H](C)c2onc(-c3cccnc3)c2C(=O)O)c(C)o1`, with -30.7%. As for `COCc1cccc(S(=O)(=O)N2CCSCC2)c1`, the INHIBITION turned out to be 40%. In the case of `CNC(=O)COC1COC2(CCN(c3cnccn3)CC2)C1` (stereo not drawn) it was 36.4%. Then `CC(=O)N1CCCC(c2ccnc(Nc3cnccn3)c2)C1` (stereo not drawn), with -9%; and `COc1c(C2CCCN2CC(=O)Nc2nccs2)c(C)nn1C` (stereo not drawn), with -24.7%; and `CC(C)(C)c1nc(CN2CCCC2c2nnc3ccccn23)no1` (stereo not drawn), with 57.2%. Then `COc1cccc2cc(CNCc3ccnc(N4CCCCC4)c3)oc12`, with -19.4%; and `CN1CCc2onc(Cn3cccc3)c2C1`, with -7.24%; and `Cc1nc2c(C#N)cnn2c(C)c1CCC(=O)N(C)C1CC1`, with 28.5%.

For `CCS(=O)(=O)N1CCCc2ccc(NC(=O)Cc3ccc(F)cc3)cc21`, the INHIBITION was 56.1%. Then `Cc1ncc2c(n1)CN(Cc1nc(Cc3ccccc3)no1)CC2`, with 41.2%.
